Assay [1] is described as follows: ATG_E_Box_CIS: Attagene CIS-FACTORIAL HepG2 Assay for human Enhancer Box (E-box) (AID 2282936). The following applies: HepG2 E-box cis-reporter transcription, actives raise or lower the signal. Summed up: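 E-box-driven reporter transcripts measured in transiently transfected HepG2 after 24 h exposure: RNA reverse-transcribed, PCR-amplified, fluorescently labelled, digested and resolved by capillary electrophoresis. Gain or loss relative to DMSO.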

Assay [2] in a line: ATG_M_61_CIS: Attagene CIS-FACTORIAL HepG2 Assay for M61 Transcription Factor (Internal Marker) (AID 2282937). The conditions noted are these: HepG2 Attagene CIS-FACTORIAL M61 internal marker reporter; actives raise or lower the signal. The method in brief: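 Multiplexed reporter mRNA assay, HepG2 human hepatoma cells, 24 h treatment. Signal: FAM-labelled, HpaI-digested RT-PCR fragments by CE. Fit: bidirectional, baseline DMSO.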

A short description of assay [3]: ATG_EGR_CIS: Attagene CIS-FACTORIAL HepG2 Assay for human Early Growth Response 1 (EGR1) (AID 2282938). The conditions noted are these: HepG2 Attagene CIS-FACTORIAL EGR reporter mRNA; actives raise or lower the signal. Summed up:
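Multiplexed cis-reporter system in human hepatoma HepG2 cells, transiently transfected. Cells are dosed for 24 h; reporter transcripts are amplified, fluorescently tagged and sized by capillary electrophoresis, with DMSO as negative control.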

Assay [4] in a line: ATG_M_19_CIS: Attagene CIS-FACTORIAL HepG2 Assay for M19 Transcription Factor (Internal Marker) (AID 2282939). The conditions noted are these: HepG2 Attagene CIS-FACTORIAL M19 internal marker reporter; actives raise or lower the signal. The method in brief:
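Internal marker readout, fitted in both directions against DMSO, from HepG2 cells carrying transfected cis-element reporter constructs; RT-PCR and capillary electrophoresis of reporter mRNA after 24 h exposure.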

Assay [5] is described as follows: ATG_Ets_CIS: Attagene CIS-FACTORIAL HepG2 Assay for human Erythroblast Transformation Specific (ETS) (AID 2282941). The following applies: HepG2 ETS cis-reporter transcription, actives raise or lower the signal. The method in brief: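 Bidirectional fit versus DMSO of reporter mRNA signal, detected by RT-PCR and capillary electrophoresis in HepG2 cells transiently transfected with cis-element reporters and dosed 24 h.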

The target in assay [6] is Hepatocyte nuclear factor 3-beta (Homo sapiens) (UniProt Q9Y261). Briefly: ATG_FoxA2_CIS: Attagene CIS-FACTORIAL HepG2 Assay for human Forkhead box A2 (FOXA2) (AID 2282942). The following applies: HepG2 cis-reporter transcription factor activity, 24 h; actives raise or lower the signal. Summed up:
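Multiplexed cis-element reporter assay in transiently transfected HepG2. Twenty-four hours post-dosing, RNA was reverse-transcribed, amplified, FAM-labelled, HpaI-digested and separated by CE. Activity gain or loss relative to DMSO.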

Assay [7] can be described thus: ATG_FoxO_CIS: Attagene CIS-FACTORIAL HepG2 Assay for human Forkhead box O (FoxO) (AID 2282943). The following applies: HepG2 Attagene cis-reporter, FoxO element, mRNA; actives raise or lower the signal. Summed up: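 Endogenous transcription factor activity read from multiplexed cis-promoter reporter transcripts in transiently transfected HepG2, 24 h after dosing. Reporter RNA measured via RT-PCR plus capillary electrophoresis of FAM-labeled products; gain or loss relative to DMSO.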

Assay [8] can be described thus: ATG_GATA_CIS: Attagene CIS-FACTORIAL HepG2 Assay for human GATA Binding Protein (AID 2282944). The following applies: HepG2 GATA cis-element reporter, Attagene multiplex mRNA; actives raise or lower the signal. The method in brief: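 Reporter transcripts from a GATA cis-regulated unit, among multiplexed reporters in transfected HepG2 cells, were measured by RT-PCR with capillary electrophoresis after 24 h dosing. Induction or loss scored relative to DMSO.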

Assay [9] in a line: ATG_GLI_CIS: Attagene CIS-FACTORIAL HepG2 Assay for human Zinc Finger Protein GLI1 (AID 2282945). The conditions noted are these: HepG2, Attagene cis-factorial reporter mRNA, GLI element; actives raise or lower the signal. The method in brief:
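Bidirectional curve fits relative to DMSO, using reporter mRNA levels from RT-PCR plus capillary electrophoresis. Cells were HepG2 transiently carrying cis-regulated reporter constructs, harvested 24 h after dosing.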

Assay [10] is described as follows: ATG_ERE_CIS: Attagene CIS-FACTORIAL HepG2 Assay for Estrogen Response Element (ERE) (AID 2282940). The conditions noted are these: HepG2 ERE cis-reporter, Attagene RNA transcript; actives raise or lower the signal. Summed up:
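After 24 h compound treatment, RNA from transfected HepG2 cells was reverse-transcribed, reporter cDNA PCR-amplified, FAM-labelled, HpaI-cut and resolved by capillary electrophoresis. ERE-driven cis reporter transcripts reflect endogenous factors; gain or loss scored against DMSO.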

The source made the active and inactive calls. The calls were made as follows: active = hit-call score of the fitted dose curve at least 0.9, where 1 is the maximum; inactive = score below 0.9.

Sequence of Hepatocyte nuclear factor 3-beta (Homo sapiens) (Q9Y261 whole entry, looked up): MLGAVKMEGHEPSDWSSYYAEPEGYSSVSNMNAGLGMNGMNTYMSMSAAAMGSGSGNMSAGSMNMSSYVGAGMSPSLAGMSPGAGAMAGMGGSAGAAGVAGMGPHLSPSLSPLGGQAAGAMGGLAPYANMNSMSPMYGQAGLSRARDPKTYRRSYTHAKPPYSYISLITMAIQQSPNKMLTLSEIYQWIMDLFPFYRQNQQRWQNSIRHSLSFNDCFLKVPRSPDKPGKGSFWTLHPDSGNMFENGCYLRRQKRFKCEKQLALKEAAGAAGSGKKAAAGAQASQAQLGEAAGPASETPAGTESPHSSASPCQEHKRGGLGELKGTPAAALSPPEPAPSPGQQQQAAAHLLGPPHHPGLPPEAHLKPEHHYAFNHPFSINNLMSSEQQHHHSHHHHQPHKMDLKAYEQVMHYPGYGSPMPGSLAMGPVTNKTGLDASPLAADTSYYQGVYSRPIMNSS

As to `CC(C)CCCCCCCOC(=O)CCCCC(=O)OCCCCCCCC(C)C`, the outcome in assay [1], in assay [2], in [3], in assay [4], in assay [5] and in [6] was inactive. Besides, the compound was called inactive in [7], in assay [8] and in assay [9].
On to `COC(=O)c1c(Cl)c(Cl)c(C(=O)OC)c(Cl)c1Cl`, for which the result in assay [1], in [2], in assay [3], in [4], in [10] and in assay [5] was inactive. Also, the result in assay [6], in assay [7], in assay [8] and in [9] was inactive.
Regarding `COc1ccc(-n2nc(C(F)F)cc2-c2ccc(S(C)=O)cc2)cc1` (stereo unspecified), the result in assay [1], in assay [2], in assay [3], in assay [4], in assay [10] and in assay [5] was inactive. The compound was called inactive in assay [6], in assay [7], in assay [8] and in assay [9].
Turning to `CC(C)c1cccc(C(C)C)c1N1C(=O)c2ccc(O)cc2C1=O`, the outcome in assay [1], in assay [2], in assay [5], in assay [6], in [7] and in assay [8] was inactive. Besides, the values for the AC50 in [3], in assay [4] and in assay [9] were 66.8 µM (active), 182 µM (active) and 126 µM (active), respectively.
As for `CCCN(C1CCN(C(=O)C2CCNCC2)CC1)[C@@H]1CCc2ccc(OC)cc2C1`, the AC50 – broadly, the midpoint of the concentration-response curve, whichever way the signal moves – in [1] was 45.1 µM (active); in assay [3] it was 100 µM (active); in assay [7], 153 µM (active); in assay [8], 152 µM (active); in [9] it was 153 µM (active). Moreover, the outcome in assay [2], in assay [4], in assay [5] and in assay [6] was inactive.
`CC1=CC(=O)CC(C)(C)C1`: the result in [1], in assay [2], in [3], in [4], in assay [5] and in [6] was inactive. Moreover, the call in [7], in assay [8] and in [9] was inactive.
For the compound `Cc1ccc(O)cc1`, the result in [1], in assay [2], in assay [3], in assay [4], in [5] and in assay [6] was inactive. For the same compound, the compound was called inactive in [7], in assay [8] and in assay [9].
Regarding `O=C(O)CC(O)C(=O)O` (stereo unspecified), the result in assay [1], in assay [2], in assay [3], in assay [4], in assay [5] and in assay [6] was inactive. Moreover, the result in [7], in [8] and in assay [9] was inactive.
With `O=C(O)c1cccc(N(Cc2cccnc2)c2ccc(OC(F)F)c(OC(F)F)c2)c1`, the result in [1], in [2], in assay [3], in assay [4], in [5] and in assay [6] was inactive. The result in assay [7], in assay [8] and in assay [9] was inactive.
On to `CC(C)=CCCC(C)=CC=O`, for which the result in assay [1], in assay [2], in assay [4], in [5], in [6] and in assay [7] was inactive. In addition, the compound was called inactive in assay [8] and in assay [9]. Besides, the AC50 in [10] was 100 µM (active).
As for `COC(=O)c1ccccc1O`, the outcome in assay [1], in [2], in assay [4], in assay [10], in assay [5] and in assay [6] was inactive. Moreover, the result in [7], in [8] and in [9] was inactive.
For `COc1ccc2sc(C(=O)Nc3nnn[nH]3)c(OC(C)C)c2c1`, the outcome in [1], in assay [2], in assay [5], in assay [6], in assay [7] and in assay [8] was inactive. Further, the outcome in assay [9] was inactive. For the same compound, the AC50 was 146 µM (active) in assay [3] and 25.7 µM (active) in [10].
For `CCCCCCCCO`, the outcome in assay [1], in assay [2], in assay [3], in [10], in [5] and in assay [6] was inactive. For the same compound, the result in [7], in assay [8] and in assay [9] was inactive.
In the case of `O=C(NS(=O)(=O)/C=C/c1ccccc1)c1ccc(F)cc1Cl`, the result in assay [1], in assay [2], in assay [4], in assay [10], in assay [5] and in assay [6] was inactive. The compound was classed as inactive in assay [7], in assay [8] and in [9].
Consider `COCCOCCOCCOC`, for which the outcome in assay [1], in assay [2], in assay [3], in assay [5], in [6] and in assay [7] was inactive. Besides, the result in [8] and in [9] was inactive.
On to `CNCc1ccc(NC(=O)c2c[nH]c3c2C(=O)CCC3)cc1`, for which the outcome in [1], in assay [2], in assay [3], in assay [5], in [6] and in assay [7] was inactive. The result in assay [8] and in assay [9] was inactive.
For the compound `COCCOc1cc2cc(C(=O)NC3CCN(C(C)C)CC3)n(CC(=O)Nc3ccc(Cl)cn3)c2cn1`, the AC50 in [1] was 100 µM (active); in assay [3], 123 µM (active). Further, the compound was classed as inactive in assay [2], in [4], in assay [5], in assay [6], in [7] and in assay [8]. Further, in assay [9], the compound was classed as inactive.
With `Cc1ccc(C)c(O)c1`, the outcome in assay [1], in [2], in assay [3], in assay [5], in assay [6] and in [7] was inactive. The outcome in assay [8] and in assay [9] was inactive.
On to `CC[C@H](C)C(=O)O[C@H]1C[C@@H](C)C=C2C=C[C@H](C)[C@H](CC[C@@H]3C[C@@H](O)CC(=O)O3)[C@H]21`, for which the outcome in assay [1], in assay [2], in assay [3], in assay [5], in assay [6] and in assay [7] was inactive. In addition, the call in assay [8] and in [9] was inactive. For the same compound, the AC50 in assay [10] was 8.11 µM (active).
As to `CCNc1ccccc1`, the result in assay [1], in assay [2], in assay [3], in assay [5], in assay [6] and in [7] was inactive. Further, the compound was called inactive in [8] and in assay [9].
As to `CCCCCCc1ccc(O)cc1O`, the outcome in [1], in [2], in assay [5], in assay [6], in assay [7] and in assay [8] was inactive. The call in assay [9] was inactive. Also, the AC50 in [3] was 52.7 µM (active).
